Shown are actives, neighbours in structure and some others; about 5.5% of the full set was active somewhere.
Chronic BCR inh = qHTS Assay to Find Inhibitors of Chronic Active B-Cell Receptor Signaling. ABC-DLBCL IkBa-CBG/CBR reporter, luminescence ratio, 4 h. Potency, µM (highest dose often 46.1 µM), most hits filed as inhibitors. hit rate 0.05% among 340,000. AID 493014, 2011; active = well fitted inhibition curve with a large enough effect in the signal ratio, with a control signal flat, not every such curve was filed as active; inconclusive = small, poorly fitted or top-dose-only effect, or effect the other way, or a change in a side signal; the % refers to the signal ratio
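TMD8 human ABC-DLBCL cells with doxycycline-inducible IκBα–green luciferase fusion and unfused red luciferase, in 0.5% FBS medium; compounds up to 46 uM, 4 h at 37C. Green/red luminescence ratio, filter-overlap corrected, fitted to concentration-response curves.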
VP16 counter = VP16 counterscreen qHTS for inhibitors of ROR gamma transcriptional activity | Drosophila S2 Gal4-VP16 UAS-luciferase, luminescence, 20 h | Potency, µM (top dose mostly 53.6 µM), actives largely listed as inhibitors | hit rate 3.5% among 310,000 | AID 2546, 2010;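 note: Gal4-VP16 expression switched on by copper sulfate through the metallothionein promoter; nearly all actives have a fitted effect of over 50% in size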
Mito fusion yeast = qHTS Assay for Small Molecule Inhibitors of Mitochondrial Division or Activators of Mitochondrial Fusion; S. cerevisiae fusion-defective mutant growth rescue, CellTiterGlo 48 h; AID 485298, 2010; Potency, µM (series often up to 46.1 µM), usual class: activators; hit rate 0.23% among 320,000; note: nearly all actives have a fitted effect of over 45% in size
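Compounds are tested for their ability to restore growth of mitochondrial fusion-defective yeast strains at non-permissive 37C in YPEG medium over 48 hours. Viability is quantified by luciferase luminescence.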
Integrin act MD = qHTS for Activators of Integrin-Mediated Alleviation for Muscular Dystrophy. hit rate 0.064% among 350,000. Potency, µM (doses to about 38.3 µM), actives largely listed as activators. alpha7betagal myoblasts, beta-gal FDG fluorescence, 48 h; note: nearly all actives have a fitted effect of over 60% in size
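alpha7betagal+/- myoblasts (passage 13, 250/well) treated 48 h at 37C with compounds at 1:260 dilution of DMSO stock. Lysed, then beta-galactosidase activity read as FDG fluorescence (ex 480/em 540) after 30 min, with pre-read for autofluorescence.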
uPA surface inh = qHTS for Inhibitors of Cell Surface uPA Generation; cell surface uPA generation assay, qHTS; Potency, µM (doses to about 38.3 µM), hits mostly inhibitors; hit rate 0.31% among 330,000; active = well fitted inhibition curve with a large enough effect; inconclusive = small, poorly fitted or top-dose-only effect; inactive = no such curve, though single readings can be large or run the other way; tested in mouse RAW 264.7 cells; note: nearly all actives have a fitted effect of over 55% in size
RORgamma inh = qHTS for inhibitors of ROR gamma transcriptional activity; Nuclear receptor ROR-gamma (Mus musculus), P51450; Drosophila S2 Gal4-RORgamma UAS-luciferase reporter, 20 h; Potency, µM (highest dose often 53.6 µM), actives largely listed as inhibitors; hit rate 5.4% among 310,000; AID 2551, 2010; note: nearly all actives have a fitted effect of over 60% in size
Target sequence (P51450 whole entry, looked up, the tested form may be a part): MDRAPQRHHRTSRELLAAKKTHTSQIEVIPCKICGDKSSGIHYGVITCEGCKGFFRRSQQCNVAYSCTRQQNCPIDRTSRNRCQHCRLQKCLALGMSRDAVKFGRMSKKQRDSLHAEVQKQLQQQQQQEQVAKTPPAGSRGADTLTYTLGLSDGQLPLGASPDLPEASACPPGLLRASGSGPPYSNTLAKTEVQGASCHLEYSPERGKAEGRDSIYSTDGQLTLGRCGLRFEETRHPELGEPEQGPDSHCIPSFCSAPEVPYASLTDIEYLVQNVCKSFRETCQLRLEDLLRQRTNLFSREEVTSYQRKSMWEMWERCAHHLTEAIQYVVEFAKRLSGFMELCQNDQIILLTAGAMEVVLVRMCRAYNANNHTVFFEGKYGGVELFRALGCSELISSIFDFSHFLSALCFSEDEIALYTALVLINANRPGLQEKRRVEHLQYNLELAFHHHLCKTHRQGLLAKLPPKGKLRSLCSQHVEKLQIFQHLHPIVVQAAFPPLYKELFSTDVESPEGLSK
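Stable Schneider cell line, Gal4 DNA-binding domain fused to ROR gamma, UAS-luciferase. Cmpd 1 hr RT → CuSO4 700 uM final → 20 hr RT → luciferase reagent 10 min → luminescence.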
Large screens that a line does not name were inactive; ! = not confirmed by another sample. Unless noted, calls come from the whole dose curve; as a rule, active = well fitted curve in the direction sought with a large enough effect; inconclusive = small, poorly fitted or top-dose-only effect, or another doubt; inactive = no such curve, though single readings can be large; an effect the other way counts as inactive or inconclusive.

CN(Cc1c(F)cccc1Cl)C(=O)CCc1c[nH]c2ccccc12	RORgamma inh inconclusive
COC(=O)c1ccccc1NC(=S)NC(=O)c1ccc2c(c1)OCO2	Chronic BCR inh inconclusive, VP16 counter inconclusive
COc1ccccc1CNc1ncncc1-c1ccccc1OC	VP16 counter 16µM, RORgamma inh inconclusive (no result: Chronic BCR inh, Mito fusion yeast, Integrin act MD, uPA surface inh)
CC1(C)OC2OC(C(=O)N/N=C/c3cc(Br)ccc3O)C3OC(C)(C)OC3C2O1 (centres undefined)	VP16 counter inconclusive, RORgamma inh 1.6µM
COc1ccc(NC(=O)c2nc[nH]c2C(=O)N2CCN(c3ccccc3)CC2)cc1	Chronic BCR inh inconclusive, VP16 counter 11.2µM, RORgamma inh 5.62µM
CCC(C)(C)NC(=O)C(C(C)C)N(CC1CCCO1)C(=O)CNS(=O)(=O)c1ccccc1 (centres undefined)	none
CCC(=O)C1CCCN(C(=O)CCc2nnc(C3(c4ccc(Cl)cc4)CCC3)o2)C1 (centres undefined)	none
Cc1cccc(NC(=S)N(CCCN2CCCC2)Cc2cccn2Cc2ccc(Cl)cc2)c1	Chronic BCR inh inconclusive, VP16 counter inconclusive, RORgamma inh inconclusive
COc1ccc(/C=N/NC(=O)c2cc(C)oc2C)cc1OCc1ccccc1	Chronic BCR inh inconclusive, VP16 counter inconclusive, RORgamma inh 10µM
Cc1cc(C(=O)COC(=O)c2ccc3c(c2)OCO3)c(C)n1CC1CCCO1 (centres undefined)	none
CN(Cc1cn(Cc2ccccc2)nc1-c1ccc2c(c1)OCO2)Cc1nccn1C	RORgamma inh 12.6µM
CCc1ccc(/C=C\C(=O)N2CCc3ccccc3C2)cc1	VP16 counter inconclusive, RORgamma inh 10µM
Cc1ccc(C)c(-n2cc(CNCCc3cnccn3)c(-c3ccccc3)n2)c1	Chronic BCR inh inconclusive
O=C(NC(=S)Nc1ccc([N+](=O)[O-])cc1)c1ccco1	none (no result: Chronic BCR inh, VP16 counter, Mito fusion yeast, uPA surface inh, RORgamma inh)
N#C/C(=C(/O)c1cccc(F)c1)c1nc2ccccc2s1	Chronic BCR inh inconclusive, RORgamma inh inconclusive
O=C(CCCN1C(=O)/C(=C/c2ccccc2Cl)SC1=S)NNC(=O)c1ccccc1Cl	Chronic BCR inh inconclusive, VP16 counter 2.82µM, RORgamma inh 1µM
COC(=O)c1ccc(NC(=S)NC(=O)C2CCC2)cc1	VP16 counter inconclusive, RORgamma inh 11.2µM
O=C(/C=C/c1ccc([N+](=O)[O-])cc1)NCc1ccccn1	none
CCN(CC)CCCn1c(-c2ccccc2)nc2c(N3CCOCC3)nc(C)nc21	none (no result: Chronic BCR inh, Mito fusion yeast, Integrin act MD, uPA surface inh)
C=CCn1c(-c2oc3nc(-c4ccccc4)cc(-c4ccccc4)c3c2N)n[nH]c1=S	RORgamma inh inconclusive
C/C(=N\Nc1ccc(Cl)cc1)c1c(O)cc(C)oc1=O	none
Cc1cc(C)c2nc(C(F)(F)F)nc(N3CCN(C(=O)c4ccco4)CC3)c2c1	VP16 counter 0.891µM, RORgamma inh 1µM (no result: Chronic BCR inh)
COc1ccc(C(=O)NCC(=O)OCC(=O)NCCC2=CCCCC2)cc1	none
Cc1cnc(C(=O)OCC(=O)c2ccc(Cl)cc2)cn1	none
Cc1cc(NC(=O)CSc2nc3cc(Cl)ccc3o2)no1	RORgamma inh 12.6µM
COc1ccc(S(=O)(=O)N2CCc3ccccc32)cc1C(=O)Nc1ccc(C(N)=O)cc1	Chronic BCR inh inconclusive, Integrin act MD inconclusive, uPA surface inh 14.1µM (no result: VP16 counter, RORgamma inh)
COc1ccc(NS(=O)(=O)c2cc(-c3cnc(C4CC4)o3)ccc2C)cc1	Chronic BCR inh 13µM, uPA surface inh inconclusive
Cc1cc(C(=O)CSc2nnnn2-c2ccccc2)c(C)n1-c1ccc2c(c1)OCO2	VP16 counter 11.2µM
Cc1ccc(S(=O)(=O)Nc2cccc3ncccc23)s1	Chronic BCR inh inconclusive, VP16 counter 0.56µM, RORgamma inh 0.28µM
O=[N+]([O-])c1ccc(CSc2ccc(S(=O)(=O)N3CCCC3)cn2)cc1	uPA surface inh inconclusive (no result: VP16 counter, RORgamma inh)
O=C(N/N=C/c1ccc([N+](=O)[O-])s1)c1cccc(Br)c1	VP16 counter 1.26µM, RORgamma inh 1.12µM
CC1=CC(C)(C)n2c(O)c(N=NC(N)=S)c3cccc1c32	VP16 counter 2µM, RORgamma inh 1.12µM
COc1ccc(-n2cc(CN(C)CCO)c(-c3cccc(F)c3)n2)cc1	Chronic BCR inh inconclusive, Mito fusion yeast inconclusive
CCCCOc1ccc(C(=O)CCN2CCOCC2)cc1	Chronic BCR inh inconclusive, VP16 counter inconclusive, RORgamma inh inconclusive
COCC(=O)Nc1cc(Sc2ccccc2)ccc1N=C(NC(=O)OC)NC(=O)OC	none (no result: Chronic BCR inh, Mito fusion yeast, Integrin act MD, uPA surface inh)
NC(=S)N=Nc1c(O)n(Cc2ccccc2)c2ccccc12	VP16 counter inconclusive, RORgamma inh 3.2µM
O=C(c1ccc(Br)cc1)N(Cc1nc2ccccc2c(=O)[nH]1)C1CCCC1	VP16 counter inconclusive, RORgamma inh 16µM
Cn1nnc(NC(=S)NC(=O)c2ccc3ccccc3c2)n1	none (no result: Chronic BCR inh, VP16 counter, Mito fusion yeast, uPA surface inh, RORgamma inh)
CCNc1ccc(Br)cc(C(=O)/C=C/c2ccc(Cl)cc2)c1=O	VP16 counter inconclusive, Mito fusion yeast 12.6µM
OC[C@H]1OC(O)(CN2CCOCC2)[C@H](O)[C@@H]1O (some centres undefined)	none (no result: Chronic BCR inh, Mito fusion yeast, Integrin act MD, uPA surface inh)
O=C(Nc1nnc(-c2ccc(Cl)cc2)o1)C1=COCCO1	VP16 counter 1.8µM, RORgamma inh 2.5µM
Cc1cc(C)n2nc(SCC(=O)NC3CCCC(C)C3C)nc2n1 (centres undefined)	Mito fusion yeast inconclusive
Oc1cccc(/C=N/NC(=S)NCCN2CCOCC2)c1O	Chronic BCR inh inconclusive, VP16 counter inconclusive, uPA surface inh inconclusive, RORgamma inh 7.1µM
CCN(Cc1ccccc1)S(=O)(=O)c1ccc(C(=O)Nc2nnc(C3CC3)o2)cc1	VP16 counter 0.56µM, uPA surface inh 3.5µM
COc1ccc(NC(=S)NC(=O)C2CCC2)cc1	VP16 counter 11.2µM, RORgamma inh 8.91µM
O=C(N/N=C/c1cccs1)c1cc(C2CC2)nc2ccccc12	VP16 counter 18µM, RORgamma inh 10µM
CCCCC(CC)COC(=O)CC(C(=O)OCC(CC)CCCC)S(=O)(=O)O (centres undefined)	none (no result: Chronic BCR inh, Mito fusion yeast, Integrin act MD, uPA surface inh)
CCCCCCCCNC(C)C(O)c1ccc(SC(C)C)cc1 (centres undefined)	VP16 counter inconclusive, RORgamma inh 11.2µM! (no result: Integrin act MD)
CC(=O)c1cccc(NC(=O)Nc2ccc3c(c2)CCC3)c1	Chronic BCR inh inconclusive, VP16 counter 7.9µM, RORgamma inh 7.1µM
O=C(Nc1ccc(CN2CCOCC2)cc1)c1ccc(Cl)cc1Cl	none
O=C(N/N=C/c1ccc(-c2ccc([N+](=O)[O-])cc2)o1)c1cccnc1	RORgamma inh 11µM
CC(=O)c1cc(-c2ccc(F)cc2)n(CCC(=O)Nc2nc3c(C)cccc3s2)c1C	none (no result: VP16 counter, Mito fusion yeast, Integrin act MD, uPA surface inh, RORgamma inh)
Cc1ccc(NC(=O)c2nc[nH]c2C(=O)N[C@@H](C)C(=O)OC(C)(C)C)cc1	VP16 counter inconclusive, RORgamma inh 6.31µM
Cc1sc2nc(SCC(=O)c3cc(C)n(CC4CCCO4)c3C)n(C(C)C)c(=O)c2c1C (centres undefined)	Chronic BCR inh inconclusive, VP16 counter 11µM, RORgamma inh inconclusive
Cc1ccc2nc(-c3ccc(O)c(O)c3)cn2c1	Chronic BCR inh inconclusive, VP16 counter inconclusive
CC(=O)Nc1cccc(NC(=O)c2ccc3c(c2)CCN3S(=O)(=O)c2ccccc2)c1	Chronic BCR inh inconclusive

Bioassay records from PubChem BioAssay.
